Assay results published in PubChem BioAssay AID1159580 (chemical genetic matrix, 2015).
“And” between values parts separate entries of the source, which are not always exact repeats. Equal values may be shown once. In all, about 5,500 compounds went through this assay and about 2,000 (36%) were called active. Roughly 18% stayed inconclusive and do not appear here. No stated cut-off is given here; in the data, active means normalized growth mostly below about 0.91 (no sharp cut-off); inconclusive means no clear call, values can overlap the other calls; inactive means mostly above about 0.92. The list shows a part of the results.

Assay: chemical genetic growth profiling, strain panel (AID 1159580);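 further: tested at 20 µM; growth read once vehicle control cultures reached saturation at 30 °C; 1 = growth at the plate median or of vehicle wells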
Settings: S. cerevisiae deletion strains, growth OD

Measured: normalized growth

N#C/C(=C\c1cccc(O)c1)C(=O)O
inactive: locus YAL013W, strain DEP1, stronger effect = lower value 0.996 | locus YAL021C, strain ccr4, stronger effect = lower value 0.978 | locus YAL026C, strain drs2, stronger effect = lower value 0.985 | locus YAL030W, strain snc1, stronger effect = lower value 0.977 | locus YBL061C, strain skt5, stronger effect = lower value 0.976 | locus YBR009C, strain hhf1, stronger effect = lower value 1.03 | locus YBR021W, strain FUR4, stronger effect = lower value 1.02 | locus YBR023C, strain chs3, stronger effect = lower value 0.979 | locus YBR171W, strain sec66, stronger effect = lower value 0.995 | locus YBR229C, strain ROT2, stronger effect = lower value 0.961 | locus YBR231C, strain swc5, stronger effect = lower value 1.01 | locus YBR279W, strain paf1, stronger effect = lower value 0.987 | locus YCL016C, strain dcc1, stronger effect = lower value 0.966 | locus YCL029C, strain bik1, stronger effect = lower value 0.997 | locus YCL061C, strain MRC1, stronger effect = lower value 0.985 | locus YCL069W, strain vba3, stronger effect = lower value 1 | locus YCR088W, strain abp1, stronger effect = lower value 0.989 | locus YDL005C, strain med2, stronger effect = lower value 0.999 | locus YDL035C, strain GPR1, stronger effect = lower value 0.994 | locus YDL040C, strain nat1, stronger effect = lower value 0.99 | locus YDL074C, strain BRE1, stronger effect = lower value 0.981 | locus YDL101C, strain DUN1, stronger effect = lower value 0.974 | locus YDL134C, strain PPH21, stronger effect = lower value 0.992 | locus YDL185W, strain tfp1, stronger effect = lower value 0.98 | locus YDL192W, strain arf1, stronger effect = lower value 0.994 | locus YDR001C, strain nth1, stronger effect = lower value 0.988 | locus YDR069C, strain doa4, stronger effect = lower value 0.985 | locus YDR101C, strain arx1, stronger effect = lower value 1.01 | locus YDR137W, strain rgp1, stronger effect = lower value 0.977 | locus YDR150W, strain NUM1, stronger effect = lower value 0.974 | locus YDR159W, strain sac3, stronger effect = lower value 0.987 | locus YDR162C, strain NBP2, stronger effect = lower value 0.921 | locus YDR195W, strain ref2 1 | locus YDR297W, strain sur2, stronger effect = lower value 0.984 | locus YDR318W, strain mcm21, stronger effect = lower value 1.03 | locus YDR334W, strain swr1, stronger effect = lower value 0.981 | locus YDR335W, strain msn5, stronger effect = lower value 0.982 | locus YDR388W, stronger effect = lower value 0.999 | locus YDR392W, strain spt3, stronger effect = lower value 0.933 | locus YDR502C, strain sam2, stronger effect = lower value 0.997 | locus YEL003W, strain gim4, stronger effect = lower value 0.997 | locus YEL037C, strain rad23, stronger effect = lower value 0.997 | locus YEL061C, strain CIN8 (second series), stronger effect = lower value 0.989 | locus YEL061C, strain CIN8, stronger effect = lower value 0.985 | locus YER015W, strain faa2, stronger effect = lower value 0.975 | locus YER016W, strain bim1, stronger effect = lower value 0.949 | locus YER110C, stronger effect = lower value 0.942 | locus YER111C, strain swi4, stronger effect = lower value 0.971 | locus YER155C, strain BEM2 (second series), stronger effect = lower value 1.04 | locus YER155C, strain BEM2, stronger effect = lower value 0.986 | locus YER167W, strain BCK2, stronger effect = lower value 1.05 | locus YFR010W, strain ubp6, stronger effect = lower value 1.01 | locus YGL078C, strain dbp3, stronger effect = lower value 0.976 | locus YGL086W, strain mad1, stronger effect = lower value 1.03 | locus YGL167C, strain pmr1, stronger effect = lower value 0.99 | locus YGL173C, strain kem1, stronger effect = lower value 1.01 | locus YGL227W, strain vid30, stronger effect = lower value 0.985 | locus YGL240W, strain doc1, stronger effect = lower value 0.986 | locus YGL248W, strain PDE1, stronger effect = lower value 0.984 | locus YGL253W, strain hxk2, stronger effect = lower value 0.975 | locus YGR078C, strain PAC10, stronger effect = lower value 0.996 | locus YGR135W, strain pre9, stronger effect = lower value 0.993 | locus YGR229C, strain SMI1, stronger effect = lower value 1.02 | locus YGR252W, strain gcn5, stronger effect = lower value 1.07 | locus YHR013C, strain ard1, stronger effect = lower value 0.962 | locus YHR027C, strain rpn1, stronger effect = lower value 0.984 | locus YHR030C, strain SLT2, stronger effect = lower value 0.999 and 0.994 | locus YHR079C, strain IRE1 (second series), stronger effect = lower value 1 | locus YHR079C, strain IRE1, stronger effect = lower value 0.969 | locus YHR094C, strain hxt1, stronger effect = lower value 0.993 | locus YHR129C, strain ARP1, stronger effect = lower value 1 | locus YHR142W, strain chs7, stronger effect = lower value 0.971 | locus YHR200W, strain rpn10, stronger effect = lower value 1 | locus YIL066C, strain RNR3, stronger effect = lower value 0.989 | locus YIL073C, strain SPO22, stronger effect = lower value 1.1 | locus YIL125W, strain kgd1, stronger effect = lower value 0.989 | locus YIR030C, strain dcg1, stronger effect = lower value 0.991 | locus YJL092W, strain hpr5, stronger effect = lower value 0.987 | locus YJL095W, strain BCK1 (second series), stronger effect = lower value 0.984 | locus YJL095W, strain BCK1, stronger effect = lower value 1.01 and 0.978 | locus YJL115W, strain asf1, stronger effect = lower value 0.97 | locus YJL129C, strain trk1, stronger effect = lower value 0.925 | locus YJL134W, strain LCB3, stronger effect = lower value 0.987 | locus YJL154C, strain vps35, stronger effect = lower value 0.985 | locus YJL164C, strain tpk1, stronger effect = lower value 0.987 | locus YJL166W, strain qcr8, stronger effect = lower value 1 | locus YJL168C, strain set2, stronger effect = lower value 0.995 | locus YJL187C, strain SWE1 (second series), stronger effect = lower value 0.966 | locus YJL187C, strain SWE1, stronger effect = lower value 0.997 | locus YJR043C, strain POL32, stronger effect = lower value 1.04 | locus YJR066W, strain TOR1, stronger effect = lower value 0.98
